Assay results reported in PubChem BioAssay AID623992 (NMMLSC, 2012).
Results with a measured potency or affinity are listed apart. Activity calls are given as the source filed them.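 Rule for the calls: active = compounds whose fitted half-maximal effective concentration for blocking dye efflux is below 100 µM; inactive = the rest.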

Target: Benomyl/methotrexate resistance protein (Candida albicans) (UniProt P28873)
Assay: Candida albicans Mdr1 pump blockade titration – singleplex, Cherry Pick2 set, dose response (AID 623992)
Conditions: S. cerevisiae AD/CaMDR1, Nile Red efflux, flow cytometry; series mostly up to 100 µM; efflux inhibition response: at the top concentration

Sequence of Benomyl/methotrexate resistance protein (Candida albicans) (P28873 whole entry, looked up): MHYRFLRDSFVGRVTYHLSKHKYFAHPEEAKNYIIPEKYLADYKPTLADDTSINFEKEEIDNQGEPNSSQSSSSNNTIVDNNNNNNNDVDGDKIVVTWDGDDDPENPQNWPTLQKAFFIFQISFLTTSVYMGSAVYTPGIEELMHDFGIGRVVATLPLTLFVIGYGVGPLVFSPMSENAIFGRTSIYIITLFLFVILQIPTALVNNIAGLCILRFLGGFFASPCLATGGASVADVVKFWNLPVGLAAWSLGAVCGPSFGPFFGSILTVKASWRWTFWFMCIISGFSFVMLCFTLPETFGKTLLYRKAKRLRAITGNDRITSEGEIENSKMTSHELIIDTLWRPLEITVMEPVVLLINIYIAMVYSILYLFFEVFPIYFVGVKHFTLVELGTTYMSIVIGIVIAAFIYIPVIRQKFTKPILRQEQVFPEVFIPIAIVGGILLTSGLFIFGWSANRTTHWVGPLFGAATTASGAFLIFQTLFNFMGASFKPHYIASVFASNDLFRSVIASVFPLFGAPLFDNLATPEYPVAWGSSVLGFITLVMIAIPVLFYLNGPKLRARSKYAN

Efflux inhibition response, inactive:
COc1ccc(O)c(C(=O)c2cnc3c(c2)CN(C)C(=O)N3)c1 0.72%, NS(=O)(=O)c1ccc(N2N=C(c3ccccc3)CC2c2cccc(Br)c2)cc1 (stereo unspecified) -2.03%, CCCCN1Cc2cc(C(=O)c3cc(OC)ccc3O)cnc2NC1=O 1.48%, Nc1ccc(C(=O)OCCc2ccccc2)cc1 -1.83%, COc1ccc2nc(NC(=O)c3cccs3)sc2c1 -1.21%, Cc1ccc(CNC(=O)C2CCC(CNc3nc(=S)[nH]c4ccccc34)CC2)cc1 (stereo unspecified) -0.77%, CCN(CC)CCC(c1ccc(N(C)C)cc1)c1c(OC)cc(OC)c2ccc(=O)oc12 (stereo unspecified) -1.95%, O=C(c1ccoc1)N1CCC2(CC1)Oc1ccc(F)cc1C(=O)C21CC(c2ccccc2)=NO1 (stereo unspecified) 105%, COc1ccc(N2CCN(C(=O)C3CCCN(c4ncnc5c4nc4n5CCCCC4)C3)CC2)cc1 (stereo unspecified) -1.48%, O=C(C[n+]1cc(-c2ccc(Cl)cc2)n2c1CCC2)N1c2ccccc2Sc2ccccc21 -1.78%, CCOc1cccc2sc(NC(=O)c3ccc(Br)s3)nc12 -0.82%, COc1ccc([C@H]2CC(=O)C=C(c3ccnc4ccc(Cl)cc34)C2)cc1 126%, O=C(C1CCC(CNc2nc(=S)[nH]c3ccccc23)CC1)N1CCN(c2ccc(F)cc2)CC1 (stereo unspecified) -1.48%, O=C(c1ccoc1)N1CCC2(CC1)Oc1ccc(F)cc1C(=O)C21CC(c2ccc(Cl)cc2)=NO1 (stereo unspecified) 75.4%, COc1ncccc1C(=O)NC1CCCc2c1cnn2-c1cc(C)cc(C)c1 (stereo unspecified) -0.48%, O=C1C(Cc2ccccc2)Nc2ncnc(N3CCN(c4ccccc4)CC3)c2N1Cc1ccccc1 (stereo unspecified) 5.68%, Cc1ccc(N2CCN(C(=O)C3CCCN(c4ncnc5c4nc4n5CCCCC4)C3)CC2)c(C)c1 (stereo unspecified) -0.58%, NS(=O)(=O)c1ccc(N2N=C(c3ccccc3)CC2c2ccccc2)cc1 (stereo unspecified) -1.41%, Cc1ccc(C2CC(c3ccccc3)=NN2c2ccc(S(N)(=O)=O)cc2)cc1 (stereo unspecified) -2.43%, CCC(Cc1ccccc1)OC(=O)c1ccccc1C(=O)O (stereo unspecified) -0.8%, COc1ccc(S(=O)(=O)N(C)C[C@H]2Oc3c(NC(=O)NC4CCCCC4)cccc3C(=O)N([C@H](C)CO)C[C@@H]2C)cc1 122%, COc1ccc(OC)c2sc(NC(=O)c3ccc(Br)s3)nc12 -0.25%, O=C(Nc1ccccc1)C1=C[C@H](c2ccccc2)C[C@H](OCCCCO)O1 0.64%, O=C(NC1CCCc2c1cnn2-c1ccccc1F)c1ccccn1 (stereo unspecified) -0.97%, CC(C)C(=O)N1CCC2(CC1)Oc1ccc(Cl)cc1C(=O)C21CC(c2ccc(Cl)cc2)=NO1 (stereo unspecified) 22.3%, COc1ccc(C2CC(c3ccccc3)=NN2c2ccc(S(N)(=O)=O)cc2)cc1 (stereo unspecified) -1.14%, CCc1ccc(C2=NN(c3ccc(S(N)(=O)=O)cc3)C(c3ccc(F)cc3)C2)cc1 (stereo unspecified) -1.79%, NS(=O)(=O)c1ccc(N2N=C(c3ccc(Br)cc3)CC2c2ccc(F)cc2)cc1 (stereo unspecified) -1.21%, Cc1ccc(O)c(C(=O)c2cnc3c(c2)CN(C)C(=O)N3)c1 0.89%

outcome, inactive:
CC1CN(c2nc3ccccc3nc2C(C#N)C(=O)NCc2ccc3c(c2)OCO3)CC(C)O1 (stereo unspecified), CCCCN1Cc2cc(C(=O)c3cc(F)ccc3O)cnc2NC1=O
